The results in this text go back to PubChem BioAssay (Tox21).

Results filed as inconclusive are left out. A call without a number means that no potency is given here. The source made the active and inactive calls. Calls follow the shape of the dose curve; as a rule, active = well fitted cell-killing curve with a large enough effect in the repeat runs; inconclusive = weak or mixed curves, or effect the other way; inactive = flat fitted curve, though single readings scatter.

This assay in a line: qHTS assay to identify small molecule antagonists of the constitutive androstane receptor (CAR) signaling pathway - cell viability counter screen (AID 1224837). Also: nearly all actives have a fitted effect of over 45% in size. The conditions noted are these: HepG2-CYP2B6-hCAR viability, CellTiter-Fluor, 23 h, co-treated with 50 nM CITCO; series mostly up to 92.4 µM. From the text:
National Center for Advancing Translational Sciences [NCATS]
NIH Chemical Genomics Center [NCGC]
U.S. Environmental Protection Agency [EPA]
National Institutes of Environmental Health Sciences [NIEHS]
National Toxicology Program [NTP]
U.S. Food and Drug Administration [FDA]
The constitutive androstane receptor (CAR) is a nuclear receptor which regulates multiple drug metabolizing enzymes (DMEs) and transporters. Activating CAR will generally increase the transcription and subsequent translation of CYP2B6 and CYP3A4. These two DMEs represent about 50% of the drug metabolizing potential in the body. When CAR is deactivated, the metabolizing potential in the body will decrease, subsequently increasing the toxicity in the body or lowering the therapeutic potential of a pro-drug. Recently, there have also been studies performed indicating CARs role in energy metabolism and cancer therapy. Therefore, inhibiting CARs activity could have a potential effect on diabetes and cancer. Identifying environmental toxins and compounds which modulate CAR, through the use of the Tox21 10K compound collection, will be an important step in determining the toxicity and potential therapeutic effects these factors will have on the human body. To differentiate true CAR antagonists from cytotoxic substances, the assay is multiplexed with a cell viability assay.
Tox21 Assay Protocol Summary:
A double-stable (hCAR and CYP2B6-2.2kb) transfected cell line, derived from human hepatoma (HepG2) cells, was utilized for the duration of the quantitative high-throughput screens. The HepG2-CYP2B6-hCAR cells were dispensed at 2500 cells/4 uL/well in 1536-well white solid bottom plates using a Multidrop Combi. After the assay plates were incubated at 37 C/5% CO2 for 4 hrs, 23 nL of compounds at 15 concentrations (from 5-48 columns) or positive control (from 1 to 4 columns) were transferred to the assay plates using a Pintool station. One uL of CITCO (final concentration = 50 nM) was added, using a Flying Reagent Dispenser, inside each well. After a 23 hr incubation period at 37 C/5% CO2, 1 uL of CellTiter-Fluor reagent was added into each well of the assay plates using a Flying Reagent Dispenser. The fluorescence intensity in the plates was then measured using a ViewLux plate reader.
For orientation: In qHTS, concentration-response curves come from the screen itself.
With `CC[C@H](C)C(=O)O[C@H]1C[C@H](O)C=C2C=C[C@H](C)[C@H](CC[C@@H](O)C[C@@H](O)CC(=O)O)[C@H]21`, the Potency entry is “inactive”.

On to `C=C(C)C(=O)OCCOP(=O)(O)OCCOC(=O)C(=C)C`, for which the Potency result is “inactive”.

With `NCCN1CCOCC1`, the Potency result is “inactive”.

Turning to `Cc1cc(Cl)c(C)cc1Cl`, the Potency entry was “inactive”.

Regarding `CCN(CC)CC(=O)Nc1c(C)cccc1C`, the Potency entry is “inactive”.

On to `CCCCOC(=O)c1ccccc1`, for which the Potency result was “inactive”.

On to `COP(=O)(OC)OC(c1ccc(Cl)cc1)P(=O)(OC)OC` (stereo not given), for which the Potency result was “inactive”.

With `CN1C(C)(C)CCCC1(C)C`, the Potency entry is “inactive”.

Take `CC(=O)Nc1ccc(S(=O)(=O)Cl)cc1`: the Potency result was “inactive”.

Regarding `CC1(CO)CN(c2ccccc2)NC1=O` (stereo not given), the Potency result was “inactive”.

Turning to `COc1ccc(C2CNC(=O)C2)cc1OC1CCCC1` (stereo not given), the Potency entry was “inactive”.

For `Cc1cccc2nccnc12`, the Potency entry was “inactive”.

`Oc1cn2c(n1)Nc1ccc(Cl)c(Cl)c1C2`: the activity change, negative = cytotoxicity is 5.38% [at 19 µM] (inactive).

For the compound `NCCS`, the Potency result was “inactive”.

Regarding `NS(=O)(=O)c1cc2c(cc1Cl)CN(C1CCCCC1)C2=O`, the Potency result was “inactive”.

On to `CC(=O)c1ccc2c(c1)Cc1ccccc1-2`, for which the Potency result was “inactive”.

Consider `CCN1CCc2nc(N)oc2CC1`, for which the Potency entry was “inactive”.

As for `C=C(C)C(=O)OCC(C)(C)COC(=O)C(=C)C`, the Potency result is “inactive”.

On to `O=C(O)Cc1ccc(Cl)cc1Cl`, for which the Potency result is “inactive”.

Turning to `CCCCC(CC)COCCO` (stereo not given), the Potency result was “inactive”.

With `CC1=CCC(C(C)C)=CC1`, the Potency entry was “inactive”.

Turning to `OCCC(F)(F)C(F)(F)C(F)(F)C(F)(F)C(F)(F)C(F)(F)C(F)(F)C(F)(F)F`, the Potency result is “inactive”.

On to `CC(C(=O)O)c1ccc2c(c1)CC(=O)c1ccccc1S2` (stereo not given), for which the Potency result is “inactive”.

As for `CC(CC=O)CCCC(C)(C)O` (stereo not given), the Potency result was “inactive”.

Take `COC(=O)c1ccccc1C(=O)c1ccc(OCCN2CCCCC2)cc1`: the Potency entry was “inactive”.

In the case of `CC(C)NCC(O)COc1ccc(COCCOC(C)C)cc1` (stereo not given), the Potency result is “inactive”.

Consider `CC(C)(C)c1cc(CCC(=O)NN)cc(C(C)(C)C)c1O`, for which the Potency entry is “inactive”.

In the case of `CCCN1C[C@H](CSC)C[C@@H]2c3cccc4[nH]cc(c34)C[C@H]21`, the Potency result is “inactive”.

In the case of `COc1ccc(S(=O)(=O)N2c3ccc(Cl)cc3[C@@](O)(c3ccccc3Cl)[C@H]2C(=O)N2CCC[C@@H]2C(N)=O)cc1OC`, the Potency entry was “inactive”.

Turning to `CCC(C)NC(N)=O` (stereo not given), the Potency result was “inactive”.

Regarding `COc1ccc(OC)c(Cl)c1`, the Potency result is “inactive”.

As for `CO[C@@H]1[C@@H](OC(N)=O)[C@@H](O)[C@H](Oc2ccc3c(O)c(NC(=O)c4ccc(O)c(CC=C(C)C)c4)c(=O)oc3c2C)OC1(C)C`, the Potency result was “inactive”.

`NS(=O)(=O)c1ccc(NC(=O)CCC(=O)O)cc1`: the Potency entry is “inactive”.

Turning to `CC(C)N(c1ccccc1)C(C)C`, the Potency entry was “inactive”.

With `CCn1ccc(NS(=O)(=O)c2ccc(N)cc2)nc1=O`, the Potency result is “inactive”.

On to `O=C1c2ccccc2C(=O)C1c1ccccc1`, for which the Potency entry is “inactive”.

In the case of `O=S(=O)(O)CCN1CCN(CCO)CC1`, the Potency entry is “inactive”.

Consider `COc1cc2c(cc1OC)C(=O)CC2`, for which the Potency entry is “inactive”.

On to `CCCC/C=C/C=C\C=O`, for which the Potency result was “inactive”.

For the compound `CC1COc2ccccc2N1` (stereo not given), the Potency entry was “inactive”.
